The values below come from PubChem BioAssay AID1224864 (Chung Lab, Department of Pediatrics, Emory University, 2016).

Out of some 2,000 compounds screened, about 20 (1%) were called active. How the calls were made is not given here. Many of the other results were omitted from the sample, so actives are more common in it than they were.

Cystic fibrosis transmembrane conductance regulator (Homo sapiens), sequence (P13569 whole entry, looked up, stated change not applied): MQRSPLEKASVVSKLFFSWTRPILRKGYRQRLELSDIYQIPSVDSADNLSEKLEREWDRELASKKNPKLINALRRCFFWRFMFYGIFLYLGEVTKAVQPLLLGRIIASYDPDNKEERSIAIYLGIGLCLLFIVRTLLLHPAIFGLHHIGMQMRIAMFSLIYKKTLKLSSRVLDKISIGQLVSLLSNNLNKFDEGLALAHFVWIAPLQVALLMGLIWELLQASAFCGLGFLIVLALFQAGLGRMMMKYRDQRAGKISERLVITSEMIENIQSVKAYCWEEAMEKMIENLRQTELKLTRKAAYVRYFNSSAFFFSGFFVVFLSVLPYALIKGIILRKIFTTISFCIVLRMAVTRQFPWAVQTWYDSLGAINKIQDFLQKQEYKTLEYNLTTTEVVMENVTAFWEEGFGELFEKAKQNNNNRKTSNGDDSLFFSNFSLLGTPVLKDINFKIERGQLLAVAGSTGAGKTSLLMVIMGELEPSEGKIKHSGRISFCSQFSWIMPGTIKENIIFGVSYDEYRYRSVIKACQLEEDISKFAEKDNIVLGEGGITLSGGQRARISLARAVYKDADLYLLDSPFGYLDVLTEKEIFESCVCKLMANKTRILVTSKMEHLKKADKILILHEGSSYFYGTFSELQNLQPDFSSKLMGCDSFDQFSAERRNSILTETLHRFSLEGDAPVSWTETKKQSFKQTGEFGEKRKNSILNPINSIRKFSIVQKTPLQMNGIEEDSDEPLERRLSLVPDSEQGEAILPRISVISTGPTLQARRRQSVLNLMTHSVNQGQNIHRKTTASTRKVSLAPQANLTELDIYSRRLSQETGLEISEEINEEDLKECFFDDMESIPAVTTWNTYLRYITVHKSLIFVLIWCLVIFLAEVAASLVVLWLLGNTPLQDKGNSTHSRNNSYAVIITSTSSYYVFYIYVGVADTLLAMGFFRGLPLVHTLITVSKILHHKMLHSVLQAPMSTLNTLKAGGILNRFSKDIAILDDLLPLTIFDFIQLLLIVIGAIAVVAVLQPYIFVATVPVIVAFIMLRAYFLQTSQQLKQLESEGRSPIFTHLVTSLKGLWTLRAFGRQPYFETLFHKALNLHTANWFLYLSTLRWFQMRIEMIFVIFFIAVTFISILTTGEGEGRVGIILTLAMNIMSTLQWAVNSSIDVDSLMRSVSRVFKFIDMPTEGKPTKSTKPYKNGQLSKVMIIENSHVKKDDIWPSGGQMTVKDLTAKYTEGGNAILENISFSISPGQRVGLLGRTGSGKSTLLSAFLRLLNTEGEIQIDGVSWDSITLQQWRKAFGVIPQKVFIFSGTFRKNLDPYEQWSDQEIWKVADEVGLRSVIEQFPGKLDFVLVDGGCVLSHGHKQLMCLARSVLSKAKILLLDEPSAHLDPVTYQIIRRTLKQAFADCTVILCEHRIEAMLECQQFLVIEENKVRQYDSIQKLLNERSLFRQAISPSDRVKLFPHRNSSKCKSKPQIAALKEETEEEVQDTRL

This assay concerns the target Cystic fibrosis transmembrane conductance regulator (Homo sapiens) (UniProt P13569). Kind of assay: correctors of F508del-CFTR surface localization, primary screen, imaging, HeLa, high-content microscopy, immunofluorescence (AID 1224864).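 Further: HeLa cells stably expressing F508del-CFTR stained with 3G11 antibody against NBD1.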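 On plasma membrane CFTR intensity: mean immunofluorescence in a thin cell-margin band taken as plasma membrane.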 As to conditions: PM immunofluorescence imaging, 24 h, at 10 µM, stronger effect = higher value, relative to vehicle wells set at 100; total CFTR intensity: measured here: total cellular F508del-CFTR signal.
In the case of `Cc1ccc(/C=N/NC(=O)C2(C)CC2(Br)Br)cc1` (stereo unspecified), the plasma membrane CFTR intensity was 82% (inactive) and the total CFTR intensity turned out to be 80%.

For `COC(=O)C1[C@H]2C(=O)N(Cc3cccs3)C[C@]23C=C[C@H]1O3` (stereo partly specified), the plasma membrane CFTR intensity is 92% (inactive) and the total CFTR intensity stood at 95%.

Consider `N#C/C(C(N)=O)=c1/ccc2c(c1)N1C3=C(CCCC3)CC3CCCCC31N=2` (stereo unspecified), for which the plasma membrane CFTR intensity is 109% (active) and the total CFTR intensity is 123%.

Take `CCC(C(=O)OCCN(CC)CC)c1ccccc1` (stereo unspecified): the plasma membrane CFTR intensity was 95% (inactive) and the total CFTR intensity was 100%.

Turning to `COc1ccc(C2c3c(n[nH]c3C)CC(C)(O)C2C(C)=O)cc1OC` (stereo unspecified), the plasma membrane CFTR intensity is 87% (inactive) and the total CFTR intensity came out at 86%.

Consider `Cc1coc2cc3oc(=O)c(CCC(=O)O)c(C)c3cc12`, for which the plasma membrane CFTR intensity was 105% (inactive) and the total CFTR intensity was determined as 107%.

For the molecule `CCn1c(C)cc2c(c1=O)C(c1ccccc1)C(C(=O)OC)=C(N)O2` (stereo unspecified), the plasma membrane CFTR intensity is 90% (inactive) and the total CFTR intensity stood at 94%.

Regarding `COc1ccc2[nH]cc(CCNC(=O)C3CCCNC3=O)c2c1` (stereo unspecified), the plasma membrane CFTR intensity was 87% (inactive) and the total CFTR intensity came out at 85%.

Consider `CCOC(=O)c1ccc(NC(=S)NCCc2ccccc2F)cc1`, for which the plasma membrane CFTR intensity was 81% (inactive) and the total CFTR intensity was found to be 78%.

For `CC(=O)Nc1nnc(S(N)(=O)=O)s1`, the plasma membrane CFTR intensity was 87% (inactive) and the total CFTR intensity stood at 89%.

For the molecule `COc1ccc(C(=O)CC2OC(=O)c3c2ccc(OC)c3OC)cc1` (stereo unspecified), the plasma membrane CFTR intensity was 118% (inactive) and the total CFTR intensity was found to be 115%.

Turning to `Cn1c(=O)c2nc3ccccc3nc2n(C)c1=O`, the plasma membrane CFTR intensity is 96% (inactive) and the total CFTR intensity is 90%.

With `CCOCc1cc(C)[nH]c(=O)c1C#N`, the plasma membrane CFTR intensity is 80% (inactive) and the total CFTR intensity was found to be 83%.

With `CO[C@H]1C=CO[C@@]2(C)Oc3c(C)c(O)c4c(O)c(c(/C=N/N5CCN(C)CC5)c(O)c4c3C2=O)NC(=O)C(C)=CC=C[C@H](C)[C@H](O)[C@@H](C)[C@@H](O)[C@@H](C)[C@H](OC(C)=O)[C@@H]1C`, the plasma membrane CFTR intensity is 113% (active) and the total CFTR intensity turned out to be 137%.

For `O=C(O)c1ccc(OCCn2ccnc2)cc1`, the plasma membrane CFTR intensity was 77% (inactive) and the total CFTR intensity turned out to be 82%.

Turning to `Cc1cccc(-c2ncc(CN3CCN(CC(C)C)C(CCO)C3)cn2)c1` (stereo unspecified), the plasma membrane CFTR intensity is 80% (inactive) and the total CFTR intensity is 81%.

On to `CC(C)CC(=O)N(Cc1ccc(F)cc1)C1CCS(=O)(=O)C1` (stereo unspecified), for which the plasma membrane CFTR intensity was 96% (inactive) and the total CFTR intensity turned out to be 98%.

With `COc1cc(CNc2nnnn2C)ccc1OCc1ccc(F)cc1Cl`, the plasma membrane CFTR intensity is 79% (inactive) and the total CFTR intensity is 78%.

As to `Cn1c(=O)[nH]c(=O)c2c1nc(Br)n2CCCO`, the plasma membrane CFTR intensity was 81% (inactive) and the total CFTR intensity was 84%.

On to `O=C(O)c1ccc(N2C(=O)/C(=C\c3ccccc3)N=C2c2ccccc2)cc1`, for which the plasma membrane CFTR intensity was 78% (inactive) and the total CFTR intensity was found to be 78%.

As for `CC(COc1ccccc1)NC(C)C(O)c1ccc(O)cc1` (stereo unspecified), the plasma membrane CFTR intensity was 104% (active) and the total CFTR intensity was 121%.

With `Cn1c(=O)c2c(ncn2Cc2ccccc2)n(C)c1=O`, the plasma membrane CFTR intensity is 81% (inactive) and the total CFTR intensity stood at 82%.

As for `COc1cc(C(=O)OCCCN(C)C)cc(OC)c1OC`, the plasma membrane CFTR intensity is 89% (inactive) and the total CFTR intensity is 84%.

Consider `C/C(=N\N=C1/NC(=O)C(CC(=O)Nc2ccc(Cl)cc2)S1)c1ccco1` (stereo unspecified), for which the plasma membrane CFTR intensity is 81% (inactive) and the total CFTR intensity turned out to be 80%.

As for `CC(C)CN(C)Cc1c(C(=O)N2CCc3ccccc3C2)nc2ccc(Cl)cn12`, the plasma membrane CFTR intensity is 77% (inactive) and the total CFTR intensity was 81%.

Regarding `COC(=O)c1ccc(NC(=O)c2ccccc2SC)cc1`, the plasma membrane CFTR intensity was 81% (inactive) and the total CFTR intensity is 79%.

Take `COc1ccc2cc(C3(C)NC(=O)NC3=O)ccc2c1` (stereo unspecified): the plasma membrane CFTR intensity is 89% (inactive) and the total CFTR intensity is 88%.

In the case of `COc1ccc(/C=N\NC(=O)CCc2c(C)n[nH]c2C)c(OC)c1OC`, the plasma membrane CFTR intensity is 82% (inactive) and the total CFTR intensity worked out at 77%.

With `C[C@]12CC[C@@H]3c4ccc(O)cc4CC[C@H]3[C@@H]1CC[C@@H]2OC(=O)CCC(=O)O`, the plasma membrane CFTR intensity was 78% (inactive) and the total CFTR intensity is 84%.

Regarding `O=C(c1ccco1)N(CCC(c1ccccc1)c1ccco1)Cc1ccco1` (stereo unspecified), the plasma membrane CFTR intensity was 99% (inactive) and the total CFTR intensity was found to be 101%.

Turning to `CC(C)NC[C@@H](O)c1ccc(O)c(O)c1`, the plasma membrane CFTR intensity was 100% (inactive) and the total CFTR intensity is 111%.

`Cc1ccc2c(c1)c1c(n2C)C(=O)CCC1`: the plasma membrane CFTR intensity is 76% (inactive) and the total CFTR intensity is 75%.

On to `CC(=O)Nc1ccc(S(=O)(=O)c2ccc(N)cc2)cc1`, for which the plasma membrane CFTR intensity was 97% (inactive) and the total CFTR intensity is 95%.

On to `CC12CCCCN1CCCc1c2[nH]c2ccccc12` (stereo unspecified), for which the plasma membrane CFTR intensity was 104% (inactive) and the total CFTR intensity is 100%.

For the molecule `O=C1CC(c2ccc(OCCCCCOc3ccc(C4CC(=O)NC4=O)cc3)cc2)C(=O)N1` (stereo unspecified), the plasma membrane CFTR intensity is 96% (inactive) and the total CFTR intensity turned out to be 95%.

As to `CN(C)CCOCCOc1ccc(Cl)cc1Br`, the plasma membrane CFTR intensity was 81% (inactive) and the total CFTR intensity is 81%.

As to `C#C[C@]1(O)CC[C@H]2[C@@H]3CCc4cc(OC)ccc4[C@H]3CC[C@@]21C`, the plasma membrane CFTR intensity is 133% (active) and the total CFTR intensity stood at 141%.

Consider `COc1ccccc1/C=C/CN1CCN(Cc2ccc(F)cc2)C(CCO)C1` (stereo unspecified), for which the plasma membrane CFTR intensity is 77% (inactive) and the total CFTR intensity was 77%.

Consider `N#C/C(=C\c1ccc(O)c(O)c1)C(=O)NCCCc1ccccc1`, for which the plasma membrane CFTR intensity is 78% (inactive) and the total CFTR intensity stood at 83%.

With `COc1ccc(/C=C\c2cc(OC)c(OC)cc2CC[N+](C)(C)C)cc1OC`, the plasma membrane CFTR intensity was 81% (inactive) and the total CFTR intensity turned out to be 82%.

Turning to `COC1CCN(C(=O)c2ccc(OC3CCN(Cc4ccccn4)CC3)cc2)CC1`, the plasma membrane CFTR intensity is 81% (inactive) and the total CFTR intensity is 75%.

As to `NS(=O)(=O)c1cc2c(cc1Cl)NC(CSCc1ccccc1)=NS2(=O)=O`, the plasma membrane CFTR intensity was 84% (inactive) and the total CFTR intensity came to 85%.

In the case of `CCNC(=O)C(Cc1ccccc1)NC(=O)OCc1ccccc1` (stereo unspecified), the plasma membrane CFTR intensity was 81% (inactive) and the total CFTR intensity was 80%.

For `Cc1ccc(N2CCN(C(=S)c3ccc(-c4cccc([N+](=O)[O-])c4)o3)CC2)cc1`, the plasma membrane CFTR intensity was 81% (inactive) and the total CFTR intensity was found to be 80%.

`CC(NCCc1ccc(O)cc1)C(O)c1ccc(O)cc1` (stereo unspecified): the plasma membrane CFTR intensity was 101% (inactive) and the total CFTR intensity stood at 96%.

In the case of `Fc1ccc(C(c2ccc(F)cc2)N2CCN(C/C=C/c3ccccc3)CC2)cc1`, the plasma membrane CFTR intensity is 99% (inactive) and the total CFTR intensity stood at 120%.

As to `O=C(CN1C(=O)c2ccccc2C1=O)Nc1cccc([N+](=O)[O-])c1`, the plasma membrane CFTR intensity is 90% (inactive) and the total CFTR intensity amounted to 91%.

With `CCNC(=O)c1sc2cc(C)ccc2c1Cl`, the plasma membrane CFTR intensity was 92% (inactive) and the total CFTR intensity is 95%.

Turning to `CCOC(=O)Cn1c(C)cc(=O)c2ccccc21`, the plasma membrane CFTR intensity was 114% (inactive) and the total CFTR intensity came to 113%.

On to `CCCCC/C=C\C[C@H](O)/C=C/c1cccc(C[C@H](O)CCCCO)n1`, for which the plasma membrane CFTR intensity is 107% (active) and the total CFTR intensity was found to be 126%.

As to `Cc1ccc([N+](=O)[O-])cc1NC1OC(CO)C(O)C1O` (stereo unspecified), the plasma membrane CFTR intensity is 85% (inactive) and the total CFTR intensity turned out to be 85%.

In the case of `CCOc1ccc(C(=O)NC(C)C2COc3ccccc3O2)cc1` (stereo unspecified), the plasma membrane CFTR intensity is 82% (inactive) and the total CFTR intensity came to 80%.

Take `Nc1ccc(N)c(C(=O)O)c1`: the plasma membrane CFTR intensity was 77% (inactive) and the total CFTR intensity was determined as 82%.

Consider `CSCCC(NC(C)=O)C(=O)Oc1ccc2c3c(c(=O)oc2c1)CCCC3` (stereo unspecified), for which the plasma membrane CFTR intensity is 80% (inactive) and the total CFTR intensity was determined as 80%.

Regarding `COc1cc(CNCc2ccc(OC)c(OC)c2OC)cc(OC)c1`, the plasma membrane CFTR intensity is 85% (inactive) and the total CFTR intensity turned out to be 79%.

For `Cc1coc2c1c(C)cc1oc(=O)c(Cc3ccccc3)c(C)c12`, the plasma membrane CFTR intensity is 91% (inactive) and the total CFTR intensity was determined as 91%.

Regarding `NCc1ccccc1COc1ccccc1`, the plasma membrane CFTR intensity was 81% (inactive) and the total CFTR intensity was 83%.

Regarding `CC(=O)c1c(N)nc2n(c1=O)CCCCC2`, the plasma membrane CFTR intensity is 80% (inactive) and the total CFTR intensity was 78%.
